Our source for the growth values is PubChem BioAssay (NCI).

The test system of this test is MDA-MB-468 breast. Kind of test: NCI-60 one-dose screen, 48 h (100 = growth as untreated, 0 = no growth, -100 = all killed). The following applies: 10 µM unless noted.

Compounds without any hit were thinned out: in the full panel of roughly 83,000, 20% have a hit.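 48-hour exposure, single concentration, 96-well plates; percent growth endpoint where 0 means no net growth. Active: below 10.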 A number with no mark means an inactive call. Active and inactive are the calls of the source.

`CC(C)(C)c1cc(C(C)(C)c2ccccc2)cc(Cc2cc(C(C)(C)c3ccccc3)cc(C(C)(C)C)c2O)c1O`: the growth was 95.2%.
For `COc1cc(C(=O)n2nc(NCCCc3ccccc3)c3cc(N)ccc32)cc(OC)c1OC` the value was 91.4%.
For `O=C1Nc2ccc(Cl)cc2/C1=C/c1cccs1` the value was -4.25% (active); for `CC1(C)CC[C@]2(C(=O)N3CCOCC3)CC[C@]3(C)C(=CC[C@@H]4[C@@]5(C)CC[C@H](OC(=O)c6cccnc6)C(C)(C)[C@@H]5CC[C@]43C)[C@@H]2C1`, 45.6%; for `Nc1ccc(C2=NN(c3ccccc3)C(c3ccc(Cl)cc3)C2)cc1` (stereo not drawn), 62.6%.
Take `O=C(CO[N+](=O)[O-])Nc1ccc(C(=O)/C=C/c2ccc(Cl)cc2)cc1`: the growth is 48.7%.
As for `CCc1c2c(nc3ccc(OC(=O)OCc4ccc(B5OC(C)(C)C(C)(C)O5)cc4)cc13)-c1cc3c(c(=O)n1C2)COC(=O)[C@]3(O)CC`, the figure is -33.6% (active); as for `NC1=C(Cl)C(=O)c2ccc(S(N)(=O)=O)cc2C1=O`, -92.4% (active); as for `CN1C(=O)/C(=C\c2nc([P+](c3ccccc3)(c3ccccc3)c3ccccc3)c(N3CCOCC3)o2)SC1=S`, 10.1%.
As for `C[C@H]1[C@H]2[C@H]3CC[C@@H]4[C@@]5(C)C/C(=C/c6cccnc6)C(=O)C(C)(C)[C@@H]5CC[C@@]4(C)[C@]3(C)CC[C@]23CO[C@]1(C)[C@@H](C(=O)/C=C\c1cccnc1)C3`, the figure is -5.83% (active); as for `C#CC[C@H](N)C(=O)O`, 101% [20 µM].
For `O=C(CCCCCCN1CC(=O)N2[C@H](c3ccc(Cl)cc3)c3[nH]c4ccccc4c3C[C@@H]2C1=O)NO`, the growth is 36.5%.
As for `COc1cc(C)c2sc3ccccc3c(=O)c2c1NCCN(C)C`, the figure is 49%.
As for `C[C@H]1[C@H]2[C@H]3CC[C@@H]4[C@@]5(C)CC[C@H](O)C(C)(C)[C@@H]5CC[C@@]4(C)[C@]3(C)CC[C@]23CO[C@]1(C)[C@@H](C(=O)/C=C\c1cccnc1)C3`, the figure is 20.5%; as for `COc1ccccc1-c1ccc2nc(NC(=O)Nc3cc(C(F)(F)F)cc(C(F)(F)F)c3)sc2c1`, -8.23% (active).
For `CCN(CC)CCCNc1cccc2c(C)cc(OC)nc12` the value was 74.8%.
As to `C=C1CC[C@@H]2[C@](C)(COC(C)=O)[C@H](OC(C)=O)CC[C@@]2(C)[C@@H]1CC(Nc1ccc(S(=O)(=O)Nc2ccc(Cl)nn2)cc1)C1=CCOC1=O` (stereo partly drawn), the growth was -32.3% (active).
`CN(C)c1ccc(N=C2C=CC(=O)c3ccccc32)cc1`: the growth was 65.6%.
Regarding `O=C(/C=C/c1ccccc1)Nc1ncc(Cc2ccccc2)s1`, the growth is 29.7%.
As for `COc1cc(NC(=O)CCSc2nc3ccc(C)cc3c(=O)n2Cc2ccccc2)cc(OC)c1OC`, the figure is 68.6%; as for `CN(C)CCN1C(=O)c2ccc3c4c(ccc(c24)C1=O)C(=O)N(CCN=C=S)C3=O`, -88.8% (active).
For `O=C(Nc1ccc(Cl)cc1)Nc1ccc(Cl)c(C(F)(F)F)c1` the value was 10.3%.
For `O=C1/C(=C/c2ccc(Cl)cc2Cl)CN(S(=O)(=O)c2ccccc2)C/C1=C\c1ccc(Cl)cc1Cl` the value was -24.5% (active).
Turning to `C=CCN1C(=O)[C@]2(SC1=S)[C@H](c1cccc(Cl)c1)CN(C)[C@]21C(=O)NC2C=CC(Cl)=C[C@H]21` (stereo partly drawn), the growth was 27%.
For `O=C(/C=C/c1ccc(F)cc1)c1ccc(Nc2nc(NCCO)nc(Nc3ccc(Cl)cc3)n2)cc1` the value was 57.8%; for `COc1cc2oc(-c3cccc(C(=O)N[C@@H](CC(C)C)C(=O)OC(C)(C)C)c3)cc(=O)c2c(OC)c1OC`, 85.6%.
As for `CC1=CC(=O)OC1C/C=C(\C)CCC1[C@@]2(C)CCC[C@@](C)(C(=O)O)C2CC[C@@]1(C)O` (stereo partly drawn), the figure is 102%; as for `O=C(c1ccc(Nc2nccc(NCCCCNc3ccnc4cc(Cl)ccc34)n2)cc1)N1CCCCC1`, -25.3% (active); as for `Cc1nn(-c2ccccc2)c2nc3nc4c(c(N)c3c(-c3ccc(Cl)cc3)c12)CCC4`, 99.3%.
For `C=C(C)[C@@H]1CC[C@]2(C(=O)NCCCCCN(CCC#N)CCC#N)CC[C@]3(C)[C@H](CC[C@@H]4[C@@]5(C)CCC(=O)C(C)(C)[C@@H]5CC[C@]43C)[C@@H]12` the value was 103%.
`Cc1ccc(-c2nc3c(c(-c4ccccc4)nn3-c3ccccc3)c(-c3ccc(O)cc3)c2C#N)cc1`: the growth was 52.7%.
For `Nc1nc(N)c2c(n1)NC(c1cccc(Nc3ccnc4cc(C(F)(F)F)ccc34)c1)CC(c1ccc(Cl)cc1)=N2` (stereo not drawn) the value was 21.5%; for `O=C(N/N=C/c1cc(Cl)ccc1O)c1ccccc1Nc1ccnc(C(F)(F)F)c1`, 12.8%; for `CC(=O)c1cc2c(c(O)c1C)C(=O)C(=O)c1c(O)cccc1-2`, -58% (active).
For `CC(=O)N(C)c1ccc([N+](=O)[O-])cc1` the value was 101%.
Regarding `O=C(Oc1ccc2ccc(=O)oc2c1)c1ccc(Cl)cc1`, the growth is 115%.
On to `C[C@@H]1CCCCCCCCC[C@H](O)C(=O)C[C@@H](SC[C@@H](O)C(=O)O)C(=O)O1`, for which the growth was 104%.
For `CC(O)c1cc2ccccc2c(=O)o1` (stereo not drawn) the value was 98.7%.
